Records with an inconclusive call do not appear. Calls of active or inactive are those of the source. Calls follow the shape of the dose curve; as a rule, active = well fitted cell-killing curve with a large enough effect; inconclusive = small, poorly fitted or top-dose-only effect, or effect the other way; inactive = no such curve, though single readings can be large or run the other way.

The assay in a line: qHTS assay to identify small molecule inhibitors of chordoma cells - UCH-1 (AID 1259355). Also: nearly all actives have a fitted effect of over 55% in size. Particulars: UCH-1 chordoma viability, CellTiter-Glo, 48 h, combination, with auranofin plus four topoisomerase inhibitors; series mostly up to 46.1 µM. The source says: NIH Chemical Genomics Center [NCGC]
Chordoma is a rare and slow growing tumor that can occur anywhere along the spine, from the base of the skull to the tailbone. Current treatment options for chordoma is surgery and radiation therapy for those who are not candidates for surgery. But chordomas tend to return in the same location or surrounding areas of the original tumor after surgery and/or radiation. Chemotherapy can slow down the progression of the tumor. As chordoma is slow growing, the general cytotoxic agents that kill fast growing cells are ineffective, and some patients have been reported to respond to molecularly targeted drugs.
NCATS Pharmaceutical Collection (NPC) containing approximately 3000 clinically approved and investigational drugs were used to screen at 15 concentrations in a chordoma cell lines, UCH-1, to identify small molecule compounds that can inhibit chordoma cell growth.
NCGC Assay Protocol Summary:
Human chordoma cell line UCH-1 was dispensed at 800 per well in 4uL of culture medium into white solid bottom 1536-well plates (Corning Life Sciences, Corning, NY) using a Multidrop Combi (Thermo Scientific, Waltham, MA) dispenser. The assay plates were incubated at 37 C and 5% CO2 for an overnight, and then 23nL of compounds dissolved in DMSO and positive control were transferred using a Pintool station (Wako, San Diego, CA). Compound treatment was followed by the addition of 1uL of the combination compounds (1uM Auranofin, 500nM each of Camptothecin, Doxorubicin, Rubitecan, and Topotecan) and assay medium to each well of the assay plates using Flying Reagent Dispenser (FRD, Aurora Discovery, San Diego, CA). The assay plates were incubated at 37 C and 5% CO2 for 48hr. Then 5uL of CellTiter-Glo reagent (Promega Corporation, Madison, WI) was added to each well of the assay plates using FRD. After 30min incubation at room temperature, the luminescence signal was quantified using a ViewLux plate reader (PerkinElmer, Shelton, CT).
On the technique in general: In qHTS, concentration-response curves come from the screen itself.
On to `N#Cc1c(N(CC(=O)O)CC(=O)O)sc(C(=O)O)c1CC(=O)O`, for which the result was inactive.

Turning to `COc1ccnc(CS(=O)c2nc3ccc(OC(F)F)cc3[nH]2)c1OC` (stereo not drawn), the result was inactive.

In the case of `NS(=O)(=O)c1cc(Cl)c(Cl)c(S(N)(=O)=O)c1`, the result was inactive.

With `CN1CCN2c3ncccc3Cc3ccccc3C2C1` (stereo not drawn), the outcome was inactive.

For `N#CC(c1ccc(Cl)cc1)c1c(Cl)cc(-n2ncc(=O)[nH]c2=O)cc1Cl` (stereo not drawn), the outcome was inactive.

`COc1cc2c(cc1OC)CC(=O)N(CCCN(C)C[C@H]1Cc3cc(OC)c(OC)cc31)CC2`: the outcome was inactive.

For `CN1CC(=O)N2C(Cc3c([nH]c4ccccc34)[C@H]2c2ccc3c(c2)OCO3)C1=O` (stereo partly drawn), the result was inactive.

Consider `CC[C@H](C)C(=O)O[C@H]1C[C@H](O)C=C2C=C[C@H](C)[C@H](CC[C@@H](O)C[C@@H](O)CC(=O)O)[C@H]21`, for which the result was inactive.

As for `CC(C)CN(C[C@@H](O)[C@H](Cc1ccccc1)NC(=O)O[C@H]1CO[C@H]2OCC[C@H]21)S(=O)(=O)c1ccc(N)cc1`, the result was inactive.

For `COc1c(C)c2c(c(O)c1CC=C(C)CCC(=O)OCCN1CCOCC1)C(=O)OC2`, the outcome was inactive.

Consider `CS(=O)(=O)c1ccc(C2=C(c3ccccc3)C(=O)OC2)cc1`, for which the result was inactive.

In the case of `Cc1cc2nc3c(=O)[nH]c(=O)nc-3n(CC(O)C(O)C(O)CO)c2cc1C` (stereo not drawn), the outcome was inactive.

Regarding `O=C(O)c1nc(=O)[nH]c(=O)[nH]1`, the result was inactive.

These data come from PubChem BioAssay (NCATS).
